A selection follows.
aSyn 5UTR act: Activators via SNCA 5'UTR binding, MLPCN; activity score, % (tested at 7.5 µM), hits read low; hit rate 7.1% among 300,000; alpha-synuclein 5'UTR reporter, activators screen; in the data active means activity score below about -60%
A number is an active result; - = inactive.

SMILES | aSyn 5UTR act
C=C1C(=O)O[C@@H]2C[C@@H](C)[C@@H]3C=CC(=O)[C@@]3(C)[C@@H](OC(C)=O)[C@H]12 | -
CCN(CC)CCn1c2ccccc2c2nc3ccccc3nc21 | -213
COC(=O)c1ccc(-c2ccc(/C=N/N3C(=O)C4C5C=CC(C6CC56)C4C3=O)o2)cc1 (stereo not drawn) | -100
O=C(Nc1nccs1)c1ccc(N2CCOCC2)c([N+](=O)[O-])c1 | -80
Nc1n[nH]c(N)c1N=Nc1cccc(C(F)(F)F)c1 | -65
COc1cccc(-c2ncc3ccccn23)c1 | -123.5
CCC(=O)c1ccc(OCc2ccccc2)c(OC)c1 | -85.4
COc1c(OC)c(O)c2c(=O)cc(-c3c(O)cccc3O)oc2c1OC | -64
Nc1c(C(=O)c2ccccc2)sc2nsc(SCCN3CCOCC3)c12 | -157
CCCCN1C(=O)CC(Nc2ccc(CC)cc2)C1=O (stereo not drawn) | -125
CCC(=O)NC(c1ccc(C)cc1)c1cc([N+](=O)[O-])c2cccnc2c1O (stereo not drawn) | -
NC(=O)c1ccccc1OCCOc1ccc(Br)cc1 | -63
CC(C)n1nnnc1SCC(=O)c1ccc2c(c1)OCCO2 | -145
O=C(/C=C/c1ccc(OCCCF)cc1)Nc1ccnc(-c2cccnc2)n1 | -121.3
CC(C)c1ccc(S(=O)(=O)c2cc3cc(Br)ccc3oc2=O)cc1 | -62.5
CSc1nnc2c(n1)[nH]c1c(C)cccc12 | -106.7
O=C(O)COc1ccc(/C=C/C(=O)c2ccc(C3CCCCC3)cc2)cc1 | -115
Cc1occc1C(=O)Nc1cccc2ccccc12 | -172
COc1ccc(NC(=O)c2ccccc2C)cc1 | -132
Cc1cc(/C=C2\SC(N)=NC2=O)c(C)n1-c1ccccc1 | -112
Cc1ccc(-c2nnc(NC(=O)c3ccc([N+](=O)[O-])o3)o2)c(C)c1 | -64
Cc1oc2c(c1C(=O)NCc1cccnc1)C(=O)c1ccccc1C2=O | -
CCOC(=O)C(C)On1c(-c2ccccc2)nc2ccc([N+](=O)[O-])cc21 (stereo not drawn) | -192
Cc1ccc(NC(=O)c2ccc(F)cc2)nc1 | -107
NNc1nc(-c2ccccc2)nc2sc3c(c12)CCCC3 | -65
SMILES | aSyn 5UTR act
CCOc1ccc(-c2nnc(SCC(=O)Nc3ccc4c(c3)c3ccccc3n4CC)n2N)cc1 | -
Cc1ccccc1NCc1nc2ccccc2n1C | -126
Cc1cccc(C)c1OCc1cc(C(=O)N2CCC(c3ccccc3)CC2)no1 | -79.8
CCCCc1nnc(NC(=O)C2CCCO2)s1 (stereo not drawn) | -86
CC(=O)N(C)c1ccc(NC(=O)Nc2ccccc2C)cc1 | -106.8
CCOC(=O)c1ccc(NC(=S)NC(=O)c2nn(CC)cc2Br)cc1 | -66
Cc1ccc(/C=N/N2CCN(c3ccccc3)CC2)cc1 | -100
Cc1nc2oc(C(=O)c3ccccc3)c(N)c2c2c1COC(C)(C)C2 | -83.1
COc1ccc(NC(=O)Nc2ccccc2F)c([N+](=O)[O-])c1 | -139.4
Cc1ccc(NC(=S)Nc2nc(CC(=O)Nc3ccccc3)cs2)cc1 | -119
CN(C)c1ccc(N=Nc2ccccc2C(=O)OCC(=O)N(C)C2CCCCC2)cc1 | -135
COc1ccc(-c2cc(-c3ccccc3O)[nH]n2)cc1OC | -154
CCOC(=O)c1ccc(NC(=O)Oc2ccccc2)cc1 | -66
Cc1cccc(/N=C/c2c(O)[nH]c3ccccc23)n1 | -211
CCOC(=O)c1ccc(NC(=O)CC2SCCNC2=O)cc1 (stereo not drawn) | -81.4
CCSc1ncnc2c1sc1nc3c(cc12)COC(C)(C)C3 | -123
Nc1ccc(-n2nc3ccccc3n2)cc1 | -
Cc1ccc(NC(=O)Nc2ccc(F)c(Cl)c2)cc1 | -165
CCn1c(-c2ccc(-c3ccccc3)cc2)c[nH]c1=S | -65.1
CN(C)CCCNC(=O)c1ccc(-c2nc(-c3ccc(Cl)cc3)cs2)cc1 | -
CCOC(=O)c1sc(=NC(=O)c2ccc(Cl)s2)n(C)c1C | -194
Cc1ccc(Nc2ncnc3c2oc2ccccc23)cc1 | -114
O=[N+]([O-])c1ccc(-c2nnc(S)n2-c2ccccc2)cc1 | -95
COc1ccc(-c2nc3c4ccccc4ccn3c2CN2CCOCC2)cc1OC | -95
CC(C)CCNC(=S)Nc1ccc([N+](=O)[O-])cc1 | -63.1
SMILES | aSyn 5UTR act
COc1cccc(/C=C/c2ccc3cccc(O)c3n2)c1OC | -74
Nc1c(-c2cccc([N+](=O)[O-])c2)nc2ccccn12 | -83
CC(=O)CSc1nc2ccccc2o1 | -75
C=CCc1cc(/C=C2/NC(=S)NC2=O)cc(OC)c1O | -
Cc1ccc2cc(CCNC(=O)c3ccco3)c(=O)[nH]c2c1C | -138
O=C(CC(Nc1ccccc1Cl)C(=O)O)c1ccccc1 (stereo not drawn) | -94
O=C1NC(c2ccc(Br)cc2)=N/C1=C/c1ccco1 | -148.6
O=C(N/N=C/c1cc([N+](=O)[O-])ccc1Cl)c1cnccn1 | -
Cc1cn(CCC(=O)Nc2ccc(N3CCOCC3)cc2)c2ccccc12 | -128
C=CC[C@]12CC=CC(=O)[C@@]1(O)O[C@H](c1ccc(OC)c(OC)c1)[C@H]2C | -94
Cc1cc(NC(=O)c2cccc(Br)c2)n[nH]1 | -141
CCCC(C)NC(=O)c1cccc(Oc2ccccc2)c1 (stereo not drawn) | -64.5
CC(C)c1nnc(NC(=O)c2nc(S(=O)(=O)Cc3ccccc3F)ncc2Cl)s1 | -72
CC(C)(C)c1ccc(C(=O)Nc2ccc(Cl)cc2)cc1 | -109.9
CCN(Cc1ccccc1)c1ccc(/C=C(\C#N)c2ccccn2)cc1 | -137
CC(C)c1nnc(NC(=O)c2cc3ccccc3o2)s1 | -135
CCOC(=O)C(NC(=O)Nc1ncccn1)(Oc1ccccc1)C(F)(F)F (stereo not drawn) | -83
O=C(O)c1ccc2noc(-c3ccccc3)c2c1 | -119
Cc1c(Cl)cnc(NC(=O)COC(=O)c2ccc3ncsc3c2)c1Cl | -
Cc1ccc(S(=O)(=O)Cc2ccc(C(=O)N3CCN(c4cccc(C)c4C)CC3)o2)cc1 | -
Cc1cccc(-n2c(C)cc(C(=O)NC3CCCCC3)c2C)c1 | -76
CCOC(=O)c1sc(=NC(=O)COc2ccccc2)n(C)c1C | -90
COc1cc(/C=C2\CC(C(C)(C)C)C/C(=C\c3cc(OC)c(OC)c(OC)c3)C2=O)cc(OC)c1OC (stereo not drawn) | -
CC(C)C(=O)Nc1ccc(-c2csc(-c3ccccc3)n2)cc1 | -205
CC(=O)c1ccccc1NC(=O)c1ccc2c(c1)NC(=O)C(C)S2 (stereo not drawn) | -135
SMILES | aSyn 5UTR act
COc1cc(C(=O)Nc2ccc(N(C)C)cc2)cc(OC)c1OC | -99
CCOC(=O)c1sc(NC(=O)c2ccc3ncsc3c2)nc1C | -89
CC(=O)OCC1OC(n2cc(F)c(=O)[nH]c2=O)C(OC(C)=O)C1OC(C)=O (stereo not drawn) | -181
O=C(c1ccco1)N1CCCN(Cc2cn[nH]c2-c2ccc(-c3ccccc3)cc2)CC1 | -95
CC(C)(C)SCCNC(=O)CSc1ccccc1 | -72.5
COc1ccc2oc(-c3ccc(C)c(NC(=O)CSc4ccc(Cl)cc4)c3)nc2c1 | -133
O=C(CCC1CCCCC1)Nc1nccs1 | -62
O=C(NC(=S)Nc1ccccc1O)c1ccc(Cl)cc1Cl | -106
O=[N+]([O-])c1ccc(/C=N/N2CCCCC2)cc1 | -127.6
O=C(c1ccco1)N1CCN(Cc2ccc(F)cc2Cl)CC1 | -158
CC(C)(C)NC(=S)NCCc1ccccc1 | -192.5
Cn1c(CN2CCCCC2)nc2cc(NC(=O)c3ccc(Cl)cc3)ccc21 | -65.7
O=C(Nc1cccc(Cl)c1)Nc1ccc2c(c1)OCO2 | -159
CCC(C)n1ncn(-c2ccc(N3CCN(c4ccc(OCC5COC(Cn6cncn6)(c6ccc(Cl)cc6Cl)O5)cc4)CC3)cc2)c1=O (stereo not drawn) | -
CC(=O)Nc1ccc(NC(=O)C(C)OC(=O)/C(C#N)=C/c2ccc(N(C)C)cc2)cc1 (stereo not drawn) | -85.4
CC(C)(C)c1ccc(OCCCC(=O)N2CCOCC2)cc1 | -104.0
Cc1sc2nc3ccc(N4CCCCC4)nn3c(=O)c2c1C | -180.7
Cc1cccc(Oc2nc(-c3ccccn3)nc3ccccc23)c1 | -111
CN1CCN(CCCNC(=O)c2cc3c(=O)n(C)c4ccccc4c3s2)CC1 | -74
Cc1ccc(C(=O)/C=C\Nc2ccc(C)c(C)c2)cc1 | -195
Cc1ccc(O)c(C(=O)CC(=O)c2cccc(F)c2)c1 | -84.7

Assay outcomes (PubChem)
